Assay in all cases: cross-linking mass spectrometry
Holding throughout (settings): DSSO, not determined

In assay [1] the target is ATP1B3 (UniProt P54709).
For assay [2], the target named is DIP2B (UniProt Q9P265).
Assay [3] deals with INPP5F (UniProt Q9Y2H2).
The target in assay [4] is ITPR2 (UniProt Q14571).
In assay [5] the target is NMI (UniProt Q13287).
The target in assay [6] is S100A6 (UniProt P06703).
The target in assay [7] is SLC44A1 (UniProt Q8WWI5).
The target in assay [8] is WAC (UniProt Q9BTA9).

Regarding PLS3, P13797, the cross-linked residues result in assay [1] is given as “K42 - K182”.
PLK3, Q9H4B4: the cross-linked residues entry in assay [2] is reported as “K217 - K118”.
For B2M, P61769, the cross-linked residues result in assay [3] was “K39 - K352”.
Consider OAS2, P29728, for which, in assay [4], the cross-linked residues entry is “K388 - K954”.
For RNASEH1, O60930, the cross-linked residues result in assay [5] is on record as “K236 - K156”.
Regarding TPD52L2, O43399, in assay [6], the cross-linked residues entry is recorded as “K175 - K47”.
In the case of KNTC1, P50748, in assay [7], the cross-linked residues entry was “K859 - K145”.
For CENPN, Q96H22, the cross-linked residues entry in assay [8] is recorded as “K245 - K175”.

The record behind these values is paper PMC11442847.
